Compounds with a hit are over-represented: about 6% of the library has one in this group of screens.
D1 antagonist: antagonists of human D1 dopamine receptor | P21728 | HEK293 TREx D1 cells, calcium flux, dopamine EC80; active compounds read low | activity change, negative = inhibition, % at 10 µM | 3.2% of 360,000 active; in the data active means activity change below about -30%; further: on the % scale 0 is the no-effect control and ±100 the full control effect
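Calcium flux readout: force-coupled, inducible Hek293 Trex D1 line, cells induced overnight at 30 C with tetracycline, dye-loaded 30–90 min at RT. Antagonism scored against EC80 dopamine challenge given 180 s after compound.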
D1 PAM: human D1 dopamine receptor positive modulation; potentiation, % at 10 µM; HEK293 TREx D1 cells, calcium flux, dopamine EC20 potentiation; 0.036% of 360,000 active; in the data active means potentiation above about 30%; further: 0% is about no effect
D3 ag: agonists of human D3 dopamine receptor; 0.58% of 410,000 active; max activation, %; D3R DiscoveRx beta-arrestin cells, luminescence, 90 min; in the data active means max activation above about 30%; further: 0% is about no effect
Target sequence (P35462 whole entry, looked up): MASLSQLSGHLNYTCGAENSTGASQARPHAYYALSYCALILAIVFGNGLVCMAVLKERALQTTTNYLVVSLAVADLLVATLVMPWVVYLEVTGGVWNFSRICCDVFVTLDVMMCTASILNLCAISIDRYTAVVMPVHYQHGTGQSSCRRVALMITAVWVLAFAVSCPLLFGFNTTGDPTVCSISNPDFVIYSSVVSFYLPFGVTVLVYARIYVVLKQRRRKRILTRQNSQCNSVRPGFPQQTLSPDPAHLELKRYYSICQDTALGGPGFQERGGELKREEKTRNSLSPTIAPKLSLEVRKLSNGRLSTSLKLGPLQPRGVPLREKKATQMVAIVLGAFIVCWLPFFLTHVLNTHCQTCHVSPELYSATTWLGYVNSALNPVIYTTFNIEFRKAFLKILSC
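Cells at 1500/well, incubated overnight, then treated with pinned compounds (dopamine as control) for 90 min at 37 degrees C. DiscoveRx reagent added for 30 - 60 minutes at room temperature; luminescence read.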
DRD3 antagonist: D3 dopamine receptor (human) antagonism; AID 652054; 2.5% of 360,000 active; max response, negative = inhibition, %; D3R cells, DiscoveRx beta-arrestin luminescence, antagonist mode; active compounds read low; in the data active means max response below about -50%; further: on the % scale 0 is the no-effect control and ±100 the full control effect
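Cells plated overnight at 1500 cells/well, then exposed to library compounds with dopamine controls for 90 minutes at 37 degrees C. DiscoveRx reagent added for 30–60 minutes at room temperature; luminescence read, quantitative HTS format.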
D1 agonist: activates the human D1 dopamine receptor | HEK293 T-REx D1 cells, calcium flux, agonist mode | 1% of 360,000 active | activation, % at 2 µM | AID 504660 | P21728; in the data active means activation above about 30%; further: 0% is about no effect
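Agonism was scored from calcium flux recorded over 180 s (1 read/s) after pintool compound addition, following a 10-cycle baseline. Cells were inducible force-coupled HEK293 TREx D1, plated overnight at 30 C and loaded with no-wash calcium dye.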
An asterisk follows results filed as active.

`CCOc1cccc(NC(=O)C2CC(=O)N(C)C2)c1` (configuration not stated) gave D1 antagonist 0, D1 PAM -2, D3 ag 14, DRD3 antagonist -77* and D1 agonist 4.
For CC(CN1CCCC1)OC(=O)c1ccc(Cl)cc1 (configuration not stated) the results were D1 antagonist -6, D1 PAM -4, D3 ag -25, DRD3 antagonist -54* and D1 agonist 1.
`CCOC(=O)C1CCCN(C(=O)Cn2ncn3c(cc4sc(CC)cc43)c2=O)C1` (configuration not stated) gave D1 antagonist 11, D1 PAM -4, D3 ag 0 and D1 agonist 1.
`CCN(CC)c1ccc(/C=C2\SC(N)=NC2=O)cc1` gave D1 antagonist 8, D1 PAM 0, D3 ag -2, DRD3 antagonist -15 and D1 agonist 60*.
Screening O=C(C#Cc1ccccc1)c1ccco1 returned D1 antagonist -20, D1 PAM 5, D3 ag -27, DRD3 antagonist -100* and D1 agonist -1.
Cc1cccc(CSc2cn(CC(=O)N3CCCCCC3)c3ccccc23)c1 was read as D1 antagonist -22, D1 PAM -6, D3 ag 3 and D1 agonist 10.
Screening O=C(Cc1ccc(S(=O)(=O)N2CCOCC2)s1)Nc1cc(C(F)(F)F)ccc1N1CCCC1 returned D1 antagonist 0, D1 PAM 5, D3 ag 4, DRD3 antagonist 11 and D1 agonist 29.
`CN1CCCN(C(=O)c2ccc(Cl)cc2)CC1` gave D1 antagonist -1, D1 PAM -2, D3 ag -8, DRD3 antagonist inconclusive and D1 agonist 2.
Screening COc1ccc(OC)c(CNC(=O)Nc2cn(CC(C)C)c(=O)c3ccccc23)c1 returned D1 antagonist 1, D1 PAM 0, D3 ag -1 and D1 agonist -1.
COc1ccc(OC)c(NC(=O)Nc2ccc3c(c2)CCC3)c1 was read as D1 antagonist -49*, D1 PAM -6, D3 ag -22, DRD3 antagonist inconclusive and D1 agonist 1.
`Cc1nn(CC(=O)NCc2ccco2)c(=O)c2cc3ccccc3n12` gave D1 antagonist -8, D1 PAM -2, D3 ag 8 and D1 agonist -1.
COC(=O)c1ccc2c(=O)n(Cc3ccc(C(=O)NCCCN4CCC(C)CC4)cc3)c(=S)[nH]c2c1 was read as D1 antagonist -42*, D1 PAM -11, D3 ag -19, DRD3 antagonist 0 and D1 agonist 0.
Screening COc1ccc(NC(=O)C2CCN(C(=O)Cc3ccccc3)CC2)cc1OC returned D1 antagonist 1, D1 PAM 0, D3 ag 5, DRD3 antagonist -11 and D1 agonist 3.
`COc1ccc(CCNC(=O)Cn2ncc3c(C)n(Cc4ccccc4F)c(C)c3c2=O)cc1OC` gave D1 antagonist -19, D1 PAM -1, D3 ag -1 and D1 agonist -3.
CCCCCCN1N=C(C)C(C(=O)c2ccc(Cl)cc2)C1=O (configuration not stated) was read as D1 antagonist -17, D1 PAM 0, D3 ag 2, DRD3 antagonist -83* and D1 agonist 7.
CN(C(=O)CN1C(=O)NC2(CCc3ccccc32)C1=O)C1CCS(=O)(=O)C1 (configuration not stated) was read as D1 antagonist -31*, D1 PAM 0, D3 ag -2, DRD3 antagonist 17 and D1 agonist -2.
`CN(Cc1ccccc1)S(=O)(=O)c1ccc(C(=O)Nc2nnc(C3CC3)o2)cc1` gave D1 antagonist -6, D1 PAM -5, D3 ag -7, DRD3 antagonist -63* and D1 agonist 0.
`CN(C)c1ccc2c(c1)OC(N)=C(C#N)C2c1cccc(F)c1` (configuration not stated) gave D1 antagonist -20, D1 PAM -4, D3 ag 0, DRD3 antagonist 20 and D1 agonist 75*.
Screening N#Cc1nc(-c2cccc3ccccc23)oc1NCC#CCOC(=O)c1cccs1 returned D1 antagonist -4, D1 PAM -2 and D1 agonist 6.
Screening CCCCOC(=O)c1ccc(NC(=O)Cc2coc3c(C)c(C)ccc23)cc1 returned D1 antagonist 1, D1 PAM -2, D3 ag 8 and D1 agonist 24.

Source: PubChem BioAssay (National Center for Advancing Translational Sciences (NCATS))
